From PubChem BioAssay AID1159580 (chemical genetic matrix, 2015)
The campaign covered roughly 5,500 compounds. About 2,000 (36%) were called active. About 18% were inconclusive and are not listed. No stated cut-off is given here; in the data, active means normalized growth mostly below about 0.91 (no sharp cut-off); inconclusive means no clear call, values can overlap the other calls; inactive means mostly above about 0.92. Some of the results follow.

Assay: chemical genetic growth profiling, strain panel (AID 1159580);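 further: tested at 20 µM; growth read once vehicle control cultures reached saturation at 30 °C; 1 = growth at the plate median or of vehicle wells; lower values mean less growth of the strain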
Settings: S. cerevisiae deletion strains, growth OD

Measured: normalized growth

Oc1ccc2c(c1)OCC1c3cc4c(cc3OC21)OCO4 (stereo not drawn)
inactive: locus YBR021W, strain FUR4, active compounds read low 0.862 | locus YBR229C, strain ROT2, active compounds read low 0.957 | locus YCL029C, strain bik1, active compounds read low 0.946 | locus YDL035C, strain GPR1, active compounds read low 0.981 | locus YDL074C, strain BRE1, active compounds read low 1.03 | locus YDL101C, strain DUN1, active compounds read low 0.987 | locus YDL134C, strain PPH21, active compounds read low 1.02 | locus YDL185W, strain tfp1, active compounds read low 0.964 | locus YDL192W, strain arf1, active compounds read low 0.944 | locus YDR101C, strain arx1, active compounds read low 0.942 | locus YDR150W, strain NUM1, active compounds read low 1 | locus YDR162C, strain NBP2, active compounds read low 0.993 | locus YDR318W, strain mcm21, active compounds read low 0.962 | locus YDR388W, active compounds read low 0.966 | locus YDR502C, strain sam2, active compounds read low 0.961 | locus YEL061C, strain CIN8, active compounds read low 0.99 | locus YER110C, active compounds read low 0.954 | locus YER155C, strain BEM2, active compounds read low 1 | locus YER167W, strain BCK2, active compounds read low 1 | locus YGL078C, strain dbp3, active compounds read low 0.992 | locus YGL086W, strain mad1, active compounds read low 0.957 | locus YGL248W, strain PDE1, active compounds read low 1 | locus YGR135W, strain pre9, active compounds read low 0.993 | locus YGR252W, strain gcn5, active compounds read low 0.902 | locus YHR079C, strain IRE1 (second series), active compounds read low 0.995 | locus YHR094C, strain hxt1, active compounds read low 0.982 | locus YHR129C, strain ARP1, active compounds read low 1.02 | locus YHR200W, strain rpn10, active compounds read low 0.972 | locus YIL066C, strain RNR3, active compounds read low 0.999 | locus YIL073C, strain SPO22, active compounds read low 1.03 | locus YIL125W, strain kgd1, active compounds read low 0.968 | locus YIR030C, strain dcg1, active compounds read low 0.971 | locus YJL095W, strain BCK1, active compounds read low 0.929 | locus YJL134W, strain LCB3, active compounds read low 0.992 | locus YJL168C, strain set2, active compounds read low 0.996 | locus YJL187C, strain SWE1 (second series), active compounds read low 0.966 | locus YJR075W, strain HOC1, active compounds read low 0.999 | locus YKL009W, strain mrt4, active compounds read low 0.987 | locus YKL068W, active compounds read low 1 | locus YKL085W, strain MDH1 (second series), active compounds read low 1.02 | locus YKL085W, strain MDH1, active compounds read low 1.02 | locus YKL190W, strain CNB1, active compounds read low 1.01 | locus YLR039C, strain RIC1, active compounds read low 0.982 | locus YLR058C, strain SHM2, active compounds read low 0.962 | locus YLR102C, strain apc9, active compounds read low 0.984 | locus YLR268W, strain sec22, active compounds read low 0.906 | locus YLR371W, strain rom2, active compounds read low 0.973 | locus YML016C, strain PPZ1, active compounds read low 0.983 | locus YML032C, strain rad52, active compounds read low 0.956 | locus YML124C, strain tub3, active compounds read low 0.995 | locus YMR078C, strain ctf18, active compounds read low 1 | locus YMR223W, strain ubp8, active compounds read low 0.983 | locus YMR307W, strain GAS1, active compounds read low 1.04 | locus YNL067W, strain RPL9B, active compounds read low 1.01 | locus YNL128W, strain TEP1, active compounds read low 1.01 | locus YNL233W, strain BNI4, active compounds read low 1.05 | locus YNL250W, strain rad50, active compounds read low 1 | locus YNL271C, strain bni1, active compounds read low 0.974 | locus YNL298W, strain CLA4, active compounds read low 0.939 | locus YNL307C, strain MCK1, active compounds read low 0.95 | locus YNR052C, strain pop2, active compounds read low 0.994 | locus YOL012C, strain htz1 1.23 | locus YOL147C, strain pex11, active compounds read low 0.967 | locus YOR061W, strain CKA2, active compounds read low 0.988 | locus YOR069W, strain VPS5, active compounds read low 1.01 | locus YOR136W, strain idh2, active compounds read low 0.982 | locus YOR144C, strain elg1, active compounds read low 0.986 | locus YOR316C, strain cot1, active compounds read low 0.985 | locus YPL055C, strain LGE1, active compounds read low 0.963 | locus YPL241C, strain CIN2, active compounds read low 1.01 | locus YPR119W, strain clb2, active compounds read low 1.02 | locus YPR141C, strain kar3, active compounds read low 1.01 | locus YPR167C, strain met16, active compounds read low 1.01 | strain wtn01, active compounds read low 0.943
active: locus YKR001C, strain vps1, active compounds read low 0.863 | locus YLR418C, strain cdc73, active compounds read low 0.781 | locus YOR184W, strain ser1, active compounds read low 0.826 | locus YPR163C, strain tif3, active compounds read low 0.906
